The whole screen tested about 330,000 compounds, of which about 7,300 (2.2%) were called active. This is one part of a sample in which actives are shown more often than they occur. Values without a mark were called inactive.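 The calls were made as follows: active = inhibition of at least 40%; inactive = the rest.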
Assay: growth inhibition of tim10-1 ts yeast – luminescence, uHTS, primary screen (AID 463190);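 also: mutant grown at 25 °C; 0% = DMSO wells with yeast and 100% = wells holding no yeast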
Details: S. cerevisiae tim10-1 ts strain growth, BacTiter-Glo, 24 h; at 20 µM; hits give high values

Structure (SMILES) | inhibition
COC(=O)C1=C(c2ccc(F)cc2OCc2ccccc2)C[C@@H]2CC[C@H]1N2C(=O)NCc1ccc2[nH]ccc2c1 | 9.44%
CCCCn1c(=O)c(C(=O)Nc2ccccc2Cl)c(O)c2ccccc21 | 2.29%
COc1cccc(N2C(=O)NC(=O)/C(=C\c3ccc([N+](=O)[O-])s3)C2=O)c1 | 70.3% (active)
N#CC1=C(N)Oc2c(c(=O)oc3ccccc23)C1c1ccccc1OC(=O)c1cccs1 (stereo not given) | 46.4% (active)
COC(=O)C1=C(c2cc3ccccc3s2)C[C@@H]2CC[C@H]1N2C(=O)NCCO | -17%
O=C(O)c1ccccc1NC(=O)C1C2CCC(O2)C1C(=O)O (stereo not given) | -7.62%
COP(=O)(OC)C(NC(=O)c1ccc(C)cc1)C(Cl)(Cl)Cl (stereo not given) | 11%
CCc1ccc(OCC(=O)N2CCN(CC(=O)Nc3ccccc3Cl)CC2)cc1 | 12.7%
CN(C)C(=O)Oc1cc(=O)n2c3c(cccc13)CCC2 | 13.3%
CCCCCn1c(=O)c(C(=O)Nc2c(C)n(C)n(-c3ccccc3)c2=O)c(O)c2ccccc21 | 45.4% (active)
COc1ccc2c(c1O)-c1cccc3c1[C@@H](C2)N(C)CC3 | -10%
O=C1NC(=O)N(c2ccccc2)C(=O)/C1=C/c1ccc([N+](=O)[O-])s1 | 81.2% (active)
Cc1nc2ccccn2c1P(=S)(N1CCCCC1)N1CCCCC1 | 56.2% (active)
CCNc1nc2[nH]c(=O)c3c(c2s1)OC(N)=C(C#N)C3c1cccs1 (stereo not given) | -13.5%
CC(=O)N(C1=NCCCS1)c1ccccc1F | 3.96%
COc1ccc(N2C(=O)/C(=C/c3ccco3)C(=O)NC2=S)cc1 | 23.1%
CNP1(NC)=Nc2nn(-c3ccccc3)c(N)c2C(c2ccccc2)=N1 | -2.7%
CCCCCn1c(=O)c(C(=O)NCc2ccccc2)c(O)c2ccccc21 | -27.8%
CC1C2Cn3c(nc4ccccc43)C1N(C)O2 (stereo not given) | -11.3%
Fc1ccc(C2N3CCCN23)cc1 (stereo not given) | -13.4%
COc1cccc(N2C(=O)NC(=O)/C(=C\c3cn(C)c4ccccc34)C2=O)c1 | 13.4%
O=C(CCCn1c(=O)[nH]c2cc(Cl)ccc2c1=O)N1CCC2(CC1)OCCO2 | 17.3%
O=C(O)CCn1cc(C=C2C(=O)NC(=S)NC2=O)c(-c2cccc(Br)c2)n1 | 23.4%
O=C(COc1ccc2ccccc2c1)N1CCN(Cc2ccncc2)CC1 | 24.7%
O=C1C2(Cl)C3(Cl)C4(Cl)C(Cl)(Cl)C5(Cl)C3(Cl)C1(Cl)C5(Cl)C24Cl (stereo not given) | -91.8%

From PubChem BioAssay AID463190 (Sanford-Burnham Center for Chemical Genomics, 2010)
